Data on 40 compounds can be found in PubChem BioAssay (NCATS).

Inconclusive results are not listed. Entries that show only a call come without a potency. Values without a mark were called inactive. The source made the active and inactive calls. Calls come from the whole dose curve; as a rule, active = well fitted cell-killing curve with a large enough effect; inconclusive = small, poorly fitted or top-dose-only effect; inactive = no such curve, though single readings can be large or run the other way.

This experiment can be described thus: qHTS of pediatric cancer cell lines to identify multiple opportunities for drug repurposing: Primary screen for NB1643 cells (AID 1347099). Note: nearly all actives have a fitted effect of over 50% in size. As to conditions: NB1643 neuroblastoma viability, CellTiter-Glo luminescence, 48 h; series mostly up to 46 µM. The source says:
Drug repurposing or repositioning has been offered as a strategy for drug development in oncology programs. This approach has special potential for childhood cancers and other rare or orphan diseases, where the expected return on new drug development has been a disincentive to pharmaceuticals. […] In this project we exploit the poly-pharmacology of drugs to discover new indications via phenotypic screening of a panel of 19 well-characterized cell lines derived from solid tumors seen in children and adolescents. The goal is to identify approved drugs with previously unrecognized anticancer properties that has the potential to reveal new mechanisms and biological processes involved in carcinogenesis or drug resistance. We employed a titration-based paradigm (quantitative high-throughput screening or qHTS), where all compounds were tested at multiple concentrations for their effect on cell viability. Concentration-response curves (CRCs) were derived directly from the primary screen, and both potency and efficacy values were used to identify compounds with robust bioactivity profiles. We screened the NIH Chemical Genomics Center (NCGC) Pharmaceutical Collection (NPC) and Mechanism Interrogation Plate (MIPE) small molecule collections of approved and investigational compounds against these cell lines; and measured metabolically active cells after 48 hours of compound treatment as a proxy for cell viability. […] Assay Submitter: Nathalia J. Martinez, National Center for Advancing Translational Sciences, National Institutes of Health, Rockville, MD, USA; email: natalia.martinez@nih.gov Shen, M et al. Quantitative high-throughput phenotypic screening of pediatric cancer cell lines identifies multiple opportunities for drug repurposing. Oncotarget 2017 Dec 19;9(4):4758-4772. PMID 29435139.
The cells were obtained from University of North Carolina (UNC), Pediatric Preclinical Testing Program (PPT), and Coriell Institute (CI). qHTS cell viability assay: Cells were assayed in growth media at a density of 500-1,000 cells/well. Five microliters of cells were dispensed into 1,536-well, white, solid-bottom, TC-treated plates (Greiner Bio One) using a multidrop dispenser and incubated at 37 degrees C, 5% CO2, under a humidified atmosphere for 5 hours. Twenty-three nanoliters of compounds and controls (neutral control DMSO or positive control bortezomib at final concentration of 2.3 µM) were subsequently transferred by Kalypsys pintool. For primary screens, the MIPE collection was tested at 11-point dilutions (final concentrations range from 0.78 nM to 46 µM) and the NPC collection at 8-point dilutions (final concentrations range from 0.59 nM to 46 µM). Compounds tested in follow-up screens were assayed at 11-point dilutions. Cells were incubated for 48 hours, followed by addition of 3 µL of CellTiter-Glo (Promega). After a 15 min incubation at room temperature, samples were analyzed for luminescence intensity using a ViewLux High-throughput CCD imager equipped with clear filters.
A general note: Quantitative high-throughput screening tests each substance at several concentrations.
Take `O=C(O)c1ccccc1C(=O)Nc1ccc(S(=O)(=O)Nc2nccs2)cc1`: the Potency result is “inactive”.
`NC(N)=NCCN1CCCCCCC1`: the activity change, negative = cytotoxic was 6.64% [at 0.597 µM].
Regarding `O=C(O)CNC(=O)c1ccccc1I`, the Potency result was “inactive”.
For the compound `CN[C@@H]1[C@@H](O)[C@@H](O[C@@H]2[C@H](O)[C@H](O[C@H]3OC(CN)=CC[C@H]3N)[C@@H](N)C[C@H]2N)OCC1(C)O` (stereo not given in full), the Potency entry was “inactive”.
On to `O=C(O)c1ccc[n+]([O-])c1`, for which the Potency result was “inactive”.
The same measure, in the same setting: to `CCCCOC(=O)c1ccc(N)cc1` belongs “inactive”.
Regarding `CC(=O)OCC(=O)[C@@]1(O)CC[C@H]2[C@@H]3CCC4=CC(=O)C=C[C@]4(C)[C@@]3(F)[C@@H](O)C[C@@]21C`, the Potency result is “inactive”.
With `CC(N)CCCC(C)(C)O` (stereo not given), the Potency entry is “inactive”.
`Cc1cccc(C)c1NC(=O)CC12CCCN1CCC2`: the Potency entry was “inactive”.
With `O=C1c2ccccc2C(=O)C1c1ccc(Br)cc1`, the Potency entry is “inactive”.
As to `CCOC(=O)[C@H](CCc1ccccc1)N[C@@H](C)C(=O)N1CCC[C@H]1C(=O)O`, the Potency result was “inactive”.
In the case of `CC1CCc2cc(F)cc3c(=O)c(C(=O)O)cn1c23` (stereo not given), the Potency result is “inactive”.
In the case of `O=C1C(c2[nH]c3ccccc3c2O)=Nc2ccccc21`, the Potency entry was “inactive”.
Turning to `COC(=O)c1cccnc1`, the Potency result is “inactive”.
As to `CC(=O)OC[C@H]1O[C@@](COC(C)=O)(O[C@H]2O[C@H](COC(C)=O)[C@@H](OC(C)=O)[C@H](OC(C)=O)[C@H]2OC(C)=O)[C@@H](OC(C)=O)[C@@H]1OC(C)=O`, the Potency entry was “inactive”.
Regarding `O=C1c2ccccc2S(=O)(=O)N1CCCCN1CCN(c2ncccn2)CC1`, the Potency result is “inactive”.
Turning to `CCCCCCCC(=O)OCC(COC(=O)CCCCCCC)OC(=O)CCCCCCC`, the Potency entry is “inactive”.
Turning to `CC(=O)Nc1ccc(C(=O)O)cc1`, the Potency entry is “inactive”.
In the case of `CC1(c2ccccc2)OC(C(=O)O)=CC1=O` (stereo not given), the Potency result is “inactive”.
On to `O=C(O)COC(=O)Cc1ccccc1Nc1c(Cl)cccc1Cl`, for which the Potency entry was “inactive”.
As for `NCc1ccc(S(N)(=O)=O)cc1`, the Potency result is “inactive”.
Turning to `CNCc1ccccc1`, the Potency entry is “inactive”.
Turning to `CCCCCCCCCCCCCCCCC(C(=O)O)C(O)(CC(=O)O)C(=O)O` (stereo not given), the Potency result was “inactive”.
On the same count and under the same terms, to `Cc1ccc(S(=O)(=O)NC(=O)NC2CCCCC2)cc1` belongs “inactive”; to `Cc1cc(NC(=O)C2=C(O)c3ccccc3S(=O)(=O)N2C)no1`, “inactive”; to `COc1nccnc1NS(=O)(=O)c1ccc(N)cc1`, “inactive”.
On to `COCC(=O)Nc1c(I)c(C(=O)NCC(O)CO)c(I)c(C(=O)N(C)CC(O)CO)c1I` (stereo not given), for which the Potency result is “inactive”.
Regarding `CCCCCOC(=O)Nc1nc(=O)n([C@@H]2O[C@H](C)[C@@H](O)[C@H]2O)cc1F`, the Potency result is “inactive”.
On to `O=C(O)Cn1c(C(=O)Nc2nc(-c3ccccc3Cl)cs2)cc2ccccc21`, for which the Potency result is “inactive”.
`CCC(C)(CN(C)C)OC(=O)c1ccccc1` (stereo not given): the Potency result is “inactive”.
Still for that read-out and setting: for `C[N+](C)(C)CC[N+]1(C)Cc2c(Cl)c(Cl)c(Cl)c(Cl)c2C1` the value was “inactive”; for `CN1CCN(C(=O)C2CCCCC2)CC1`, “inactive”; for `c1ccc2[nH]ccc2c1`, “inactive”.
Take `NS(=O)(=O)c1ccc(C(=O)O)cc1`: the Potency result was “inactive”.
Same read-out and setting: to `NNC(=O)CP(=O)(c1ccccc1)c1ccccc1` belongs “inactive”; to `O=c1[nH]c(=O)n([C@H]2C[C@H](O)[C@@H](CO)O2)cc1I`, “inactive”; to `C=CCOc1ccccc1OCC(O)CNC(C)C` (stereo not given), “inactive”.
Same read-out and setting: for `O=C1c2cccc(O)c2C(=O)c2c(O)cccc21` the value was “inactive”.
Still for that read-out and setting: to `CC[N+](CC)(CC(=O)Nc1c(C)cccc1C)Cc1ccccc1` belongs “inactive”.
As to `COc1ccc2cc(CCC(C)=O)ccc2c1`, the Potency result is “inactive”.
